# Values without a mark were called inactive. Records with an inconclusive call do not appear. Entries that show only a call come without a potency. Calls of active or inactive are those of the source. The call rests on the fitted dose curve; in most records, active means well fitted curve in the direction sought with a large enough effect in the repeat runs; inconclusive means weak or mixed curves; inactive means no such curve, though single readings can be large; an effect the other way counts as inactive or inconclusive.
# Columns and labels:
# [1] = qHTS RealTime-Glo MT Cell Viability Assay in HepG2 cells - 40 hour (AID 1224870); further: nearly all actives have a fitted effect of over 50% in size
# Outline: (§1)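 HepG2 cells mixed with RealTime-Glo MT reagents (NanoLuc plus cell-permeant prosubstrate) were seeded at 600 cells/well, incubated 5 h at 37 C/5% CO2, then pinned with compounds in DMSO; nonlytic luminescence tracked viability during 40 h treatment.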
# [2] = A CellTox Green Cytotoxicity Assay to monitor cytotoxicity in HEK293 cells - 40 hour (AID 1224871); further: nearly all actives have a fitted effect of over 45% in size
# Outline: (§2)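 HEK293 cells premixed with CellTox Green dye were seeded at 600 cells/well and left 5 h at 37 C/5% CO2 before pin transfer of 23 nL compound in DMSO. Fluorescence from dye bound to dead-cell DNA was read during 40 h treatment.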
# [3] = qHTS RealTime-Glo MT Cell Viability Assay in HEK293 cells - 16 hour (AID 1224872); further: nearly all actives have a fitted effect of over 50% in size; further: potency means the concentration at half of the fitted maximal effect; on activity change, negative = cytotoxicity: top concentration of the series differs between compounds
# Outline: (§3)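 Quantitative high-throughput screen of the Tox21 10K library in HEK293: cells and RealTime-Glo reagents plated together, compound added at 5 h, luminescence monitored through 40 h at 37 C.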
# [4] = qHTS RealTime-Glo MT Cell Viability Assay in HepG2 cells - 8 hour (AID 1224873); further: nearly all actives have a fitted effect of over 55% in size
# Outline: as §1
# [5] = A CellTox Green Cytotoxicity Assay to monitor cytotoxicity in HEK293 cells - 24 hour (AID 1224875); further: series mostly up to about 77 µM; nearly all actives have a fitted effect of over 45% in size
# Outline: as §2
# [6] = qHTS RealTime-Glo MT Cell Viability Assay in HepG2 cells - 32 hour (AID 1224877); further: nearly all actives have a fitted effect of over 55% in size
# Outline: (§4)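 Compound treatment began 5 h after plating HepG2 cells (600/well) with NanoLuc luciferase and prosubstrate. Plates stayed at 37 C for 40 h; luminescence was captured at six time points, 0 h through 40 h.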
# [7] = A CellTox Green Cytotoxicity Assay to monitor cytotoxicity in HepG2 cells - 40 hour (AID 1224879); further: nearly all actives have a fitted effect of over 40% in size
# Outline: (§5)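 HepG2 cells were seeded together with the CellTox Green dye at 600 cells/well, left 5 h at 37 C/5% CO2, then given compounds in DMSO. Fluorescence from dye bound to dead-cell DNA was read repeatedly over 40 h of treatment at 37 C.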
# [8] = qHTS RealTime-Glo MT Cell Viability Assay in HEK293 cells - 0 hour (AID 1224880); further: top concentration of the series differs between compounds; nearly all actives have a fitted effect of over 45% in size
# Outline: (§6)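 HEK293 cells mixed with RealTime-Glo reagents (NanoLuc plus cell-permeant prosubstrate) at 600 cells/well, preincubated 5 h at 37 C/5% CO2, then given 23 nL compound in DMSO. Nonlytic luminescence from viable cells was read at 0, 8, 16, 24, 32 and 40 h.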
# [9] = A CellTox Green Cytotoxicity Assay to monitor cytotoxicity in HEK293 cells - 32 hour (AID 1224881); further: nearly all actives have a fitted effect of over 40% in size
# Outline: as §2
# [10] = A CellTox Green Cytotoxicity Assay to monitor cytotoxicity in HepG2 cells - 0 hour (AID 1224882); further: nearly all actives have a fitted effect of over 35% in size
# Outline: as §5
# [11] = A CellTox Green Cytotoxicity Assay to monitor cytotoxicity in HepG2 cells - 32 hour (AID 1224883); further: nearly all actives have a fitted effect of over 50% in size
# Outline: as §5
# [12] = A CellTox Green Cytotoxicity Assay to monitor cytotoxicity in HEK293 cells - 8 hour (AID 1224884); further: nearly all actives have a fitted effect of over 35% in size
# Outline: as §2
# [13] = qHTS RealTime-Glo MT Cell Viability Assay in HepG2 cells - 16 hour (AID 1224885); further: nearly all actives have a fitted effect of over 50% in size
# Outline: as §4
# [14] = qHTS RealTime-Glo MT Cell Viability Assay in HEK293 cells - 24 hour (AID 1224886); further: nearly all actives have a fitted effect of over 50% in size; further: potency means the concentration at half of the fitted maximal effect; on activity change, negative = cytotoxicity: top concentration of the series differs between compounds
# Outline: as §3
# [15] = qHTS RealTime-Glo MT Cell Viability Assay in HEK293 cells - 8 hour (AID 1224887); further: nearly all actives have a fitted effect of over 50% in size; further: potency means the concentration at half of the fitted maximal effect; on activity change, negative = cytotoxicity: top concentration of the series differs between compounds
# Outline: as §6
# [16] = A CellTox Green Cytotoxicity Assay to monitor cytotoxicity in HEK293 cells - 16 hour (AID 1224888); further: nearly all actives have a fitted effect of over 35% in size
# Outline: as §2
# [17] = qHTS RealTime-Glo MT Cell Viability Assay in HepG2 cells - 0 hour (AID 1224889); further: nearly all actives have a fitted effect of over 50% in size
# Outline: as §4
# [18] = A CellTox Green Cytotoxicity Assay to monitor cytotoxicity in HepG2 cells - 16 hour (AID 1224876); further: nearly all actives have a fitted effect of over 45% in size
# Outline: as §5
# [19] = A CellTox Green Cytotoxicity Assay to monitor cytotoxicity in HepG2 cells - 24 hour (AID 1224878); further: nearly all actives have a fitted effect of over 45% in size
# Outline: as §5
# [20] = qHTS RealTime-Glo MT Cell Viability Assay in HEK293 cells - 40 hour (AID 1224874); conditions: RealTime-Glo luminescence; max response: active compounds read low; further: nearly all actives have a fitted effect of over 50% in size
# Outline: as §6
structure (smiles),measurement,setting,value
CO[C@@]1(NC(=O)CSCC#N)C(=O)N2C(C(=O)O)=C(CSc3nnnn3C)CS[C@@H]21,Potency,[1],inactive
same,Potency,[2],inactive
same,Potency,[3],inactive
same,outcome,[4],inactive
same,Potency,[5],inactive
same,Potency,[6],inactive
same,Potency,[7],inactive
same,outcome,[8],inactive
same,Potency,[9],inactive
same,Potency,[10],inactive
same,Potency,[11],inactive
same,Potency,[12],inactive
same,outcome,[13],inactive
same,Potency,[14],inactive
same,Potency,[15],inactive
same,Potency,[16],inactive
same,Potency,[17],inactive
CC(=O)N(CC(O)CN(C(C)=O)c1c(I)c(C(=O)NCC(O)CO)c(I)c(C(=O)NCC(O)CO)c1I)c1c(I)c(C(=O)NCC(O)CO)c(I)c(C(=O)NCC(O)CO)c1I (stereo not given),Potency,[1],inactive
same,Potency,[2],inactive
same,Potency,[3],inactive
same,outcome,[4],inactive
same,Potency,[5],inactive
same,Potency,[18],inactive
same,Potency,[6],inactive
same,Potency,[19],inactive
same,Potency,[7],inactive
same,outcome,[8],inactive
same,Potency,[9],inactive
same,Potency,[10],inactive
same,Potency,[11],inactive
same,Potency,[12],inactive
same,outcome,[13],inactive
same,Potency,[15],inactive
same,Potency,[16],inactive
same,Potency,[17],inactive
CN(C)CCOc1ccccc1Cc1ccccc1,Potency,[1],inactive
same,Potency,[2],inactive
same,Potency,[3],inactive
same,outcome,[4],inactive
same,Potency,[5],inactive
same,Potency,[6],inactive
same,outcome,[8],inactive
same,Potency,[9],inactive
same,Potency,[12],inactive
same,outcome,[13],inactive
same,Potency,[14],inactive
same,Potency,[15],inactive
same,Potency,[16],inactive
same,Potency,[17],inactive
CN1CCN(N)CC1,Potency,[1],inactive
same,Potency,[2],inactive
same,Potency,[3],inactive
same,outcome,[4],inactive
same,Potency,[5],inactive
same,Potency,[18],inactive
same,Potency,[6],inactive
same,Potency,[7],inactive
same,outcome,[8],inactive
same,Potency,[9],inactive
same,Potency,[10],inactive
same,Potency,[11],inactive
same,Potency,[12],inactive
same,outcome,[13],inactive
same,Potency,[14],inactive
same,Potency,[15],inactive
same,Potency,[16],inactive
same,Potency,[17],inactive
COc1cc(N)c(Cl)cc1C(=O)NC1CCN(Cc2ccccc2)CC1,Potency,[1],inactive
same,Potency,[2],inactive
same,Potency,[3],19 µM (active)
same,outcome,[4],inactive
same,Potency,[5],inactive
same,Potency,[18],inactive
same,Potency,[6],inactive
same,Potency,[19],inactive
same,Potency,[7],inactive
same,outcome,[8],inactive
same,Potency,[9],inactive
same,Potency,[10],inactive
same,Potency,[11],inactive
same,Potency,[12],inactive
same,outcome,[13],inactive
same,Potency,[14],19 µM (active)
same,Potency,[15],21.3 µM (active)
same,Potency,[17],inactive
COc1ccccc1OCC(O)COC(N)=O (stereo not given),Potency,[1],inactive
same,Potency,[2],inactive
same,outcome,[4],inactive
same,max response,[20],12.1%
same,Potency,[5],inactive
same,Potency,[18],inactive
same,Potency,[6],inactive
same,Potency,[19],inactive
same,Potency,[7],inactive
same,outcome,[8],inactive
same,Potency,[9],inactive
same,Potency,[10],inactive
same,Potency,[11],inactive
same,Potency,[12],inactive
same,outcome,[13],inactive
same,Potency,[14],inactive
same,Potency,[15],inactive
same,Potency,[17],inactive
Cc1nc(-c2ccccn2)ncc1C(=O)Nn1cc(C)c2cc(F)ccc21,Potency,[1],inactive
same,Potency,[2],inactive
same,Potency,[3],1.74 µM (active)
same,outcome,[4],inactive
same,Potency,[5],inactive
same,Potency,[18],inactive
same,Potency,[6],inactive
same,Potency,[19],inactive
same,Potency,[7],inactive
same,outcome,[8],inactive
same,Potency,[9],inactive
same,Potency,[10],inactive
same,Potency,[11],inactive
same,Potency,[12],inactive
same,outcome,[13],inactive
same,Potency,[15],1.95 µM (active)
same,Potency,[16],inactive
same,Potency,[17],inactive
FC(F)(F)c1ccccc1,Potency,[1],inactive
same,Potency,[2],inactive
same,outcome,[4],inactive
same,max response,[20],11.8%
same,Potency,[5],inactive
same,Potency,[18],inactive
same,Potency,[6],inactive
same,Potency,[19],inactive
same,Potency,[7],inactive
same,outcome,[8],inactive
same,Potency,[9],inactive
same,Potency,[10],inactive
same,Potency,[11],inactive
same,Potency,[12],inactive
same,outcome,[13],inactive
same,Potency,[15],inactive
same,Potency,[16],inactive
same,Potency,[17],inactive
CC(=O)N[C@@H](CC(C)C)C(=O)O,Potency,[1],inactive
same,Potency,[2],inactive
same,Potency,[3],inactive
same,outcome,[4],inactive
same,Potency,[5],inactive
same,Potency,[18],inactive
same,Potency,[6],inactive
same,Potency,[19],inactive
same,Potency,[7],inactive
same,outcome,[8],inactive
same,Potency,[9],inactive
same,Potency,[10],inactive
same,Potency,[11],inactive
same,Potency,[12],inactive
same,outcome,[13],inactive
same,Potency,[14],inactive
same,Potency,[15],inactive
same,Potency,[16],inactive
same,Potency,[17],inactive
O=C(O[C@@H](C(=O)O)[C@@H](OC(=O)c1ccccc1)C(=O)O)c1ccccc1,Potency,[1],inactive
same,Potency,[2],inactive
same,Potency,[3],inactive
same,outcome,[4],inactive
same,Potency,[5],inactive
same,Potency,[18],inactive
same,Potency,[6],inactive
same,Potency,[19],inactive
same,outcome,[8],inactive
same,Potency,[9],inactive
same,Potency,[10],inactive
same,Potency,[11],inactive
same,Potency,[12],inactive
same,outcome,[13],inactive
same,Potency,[15],inactive
same,Potency,[16],inactive
same,Potency,[17],inactive
C[C@@H]1CN(c2c(F)c(N)c3c(=O)c(C(=O)O)cn(C4CC4)c3c2F)C[C@H](C)N1,"activity change, negative = cytotoxic",[1],-0.442% [at 15.8 µM]
same,cytotoxicity increase,[2],6.32% [at 15.8 µM]
same,"viability change, negative = cytotoxic",[4],0.974% [at 15.8 µM]
same,max response,[20],-0.345%
same,activity change,[5],"0.48% [at 15.8 µM, active compounds read high]"
same,cytotoxicity increase,[18],-2.88% [at 15.8 µM]
same,"activity change, negative = cytotoxic",[6],1.06% [at 15.8 µM]
same,cytotoxicity,[19],-3.54% [at 15.8 µM]
same,cytotoxicity increase,[7],-1.78% [at 15.8 µM]
same,"activity change, negative = cytotoxicity",[8],-2.5% [at 15.8 µM]
same,cytotoxicity increase,[9],5.84% [at 15.8 µM]
same,cytotoxicity,[10],5.9% [at 15.8 µM]
same,cytotoxicity increase,[11],-7.06% [at 15.8 µM]
same,cytotoxicity increase,[12],-0.635% [at 15.8 µM]
same,"activity change, negative = cytotoxic",[13],0.182% [at 15.8 µM]
same,"activity change, negative = cytotoxicity",[14],4.31% [at 15.8 µM]
same,"activity change, negative = cytotoxicity",[15],0.0014% [at 15.8 µM]
same,activity change,[16],"-0.126% [at 15.8 µM, active compounds read high]"
same,"activity change, negative = cytotoxicity",[17],5.84% [at 15.8 µM]
O=C1C=CC(=O)O1,Potency,[1],inactive
same,Potency,[2],inactive
same,Potency,[3],inactive
same,outcome,[4],inactive
same,Potency,[5],inactive
same,Potency,[18],inactive
same,Potency,[6],inactive
same,Potency,[19],inactive
same,Potency,[7],inactive
same,outcome,[8],inactive
same,Potency,[9],inactive
same,Potency,[10],inactive
same,Potency,[12],inactive
same,outcome,[13],inactive
same,Potency,[14],inactive
same,Potency,[15],inactive
same,Potency,[16],inactive
same,Potency,[17],inactive
CC1(C)S[C@@H]2[C@H](NC(=O)C(C(=O)O)c3ccccc3)C(=O)N2[C@H]1C(=O)O (stereo not given in full),Potency,[1],inactive
same,Potency,[2],inactive
same,Potency,[3],inactive
same,outcome,[4],inactive
same,Potency,[5],inactive
same,Potency,[18],inactive
same,Potency,[6],inactive
same,Potency,[19],inactive
same,Potency,[7],inactive
same,outcome,[8],inactive
same,Potency,[9],inactive
same,Potency,[10],inactive
same,Potency,[12],inactive
same,outcome,[13],inactive
same,Potency,[14],inactive
same,Potency,[15],inactive
same,Potency,[16],inactive
same,Potency,[17],inactive

# — PubChem BioAssay (Tox21)
